# Compound activity deposited in PubChem BioAssay by National Center for Advancing Translational Sciences (NCATS).
# JMJD2A Tudor inh: inhibitors of human JMJD2A Tudor domain | O75164 | AlphaScreen JMJD2A-Tudor / H3K4me3 peptide binding | Potency, µM (highest dose often 114 µM), for inactives: at the top dose activity change, negative = inhibition, most hits filed as inhibitors | actives 4.4% (n = 390,000); further: on the % scale 0 is the no-effect control and ±100 the full control effect; nearly all actives have a fitted effect of over 50% in size
# Target sequence (O75164 whole entry, looked up, the tested form may be a part): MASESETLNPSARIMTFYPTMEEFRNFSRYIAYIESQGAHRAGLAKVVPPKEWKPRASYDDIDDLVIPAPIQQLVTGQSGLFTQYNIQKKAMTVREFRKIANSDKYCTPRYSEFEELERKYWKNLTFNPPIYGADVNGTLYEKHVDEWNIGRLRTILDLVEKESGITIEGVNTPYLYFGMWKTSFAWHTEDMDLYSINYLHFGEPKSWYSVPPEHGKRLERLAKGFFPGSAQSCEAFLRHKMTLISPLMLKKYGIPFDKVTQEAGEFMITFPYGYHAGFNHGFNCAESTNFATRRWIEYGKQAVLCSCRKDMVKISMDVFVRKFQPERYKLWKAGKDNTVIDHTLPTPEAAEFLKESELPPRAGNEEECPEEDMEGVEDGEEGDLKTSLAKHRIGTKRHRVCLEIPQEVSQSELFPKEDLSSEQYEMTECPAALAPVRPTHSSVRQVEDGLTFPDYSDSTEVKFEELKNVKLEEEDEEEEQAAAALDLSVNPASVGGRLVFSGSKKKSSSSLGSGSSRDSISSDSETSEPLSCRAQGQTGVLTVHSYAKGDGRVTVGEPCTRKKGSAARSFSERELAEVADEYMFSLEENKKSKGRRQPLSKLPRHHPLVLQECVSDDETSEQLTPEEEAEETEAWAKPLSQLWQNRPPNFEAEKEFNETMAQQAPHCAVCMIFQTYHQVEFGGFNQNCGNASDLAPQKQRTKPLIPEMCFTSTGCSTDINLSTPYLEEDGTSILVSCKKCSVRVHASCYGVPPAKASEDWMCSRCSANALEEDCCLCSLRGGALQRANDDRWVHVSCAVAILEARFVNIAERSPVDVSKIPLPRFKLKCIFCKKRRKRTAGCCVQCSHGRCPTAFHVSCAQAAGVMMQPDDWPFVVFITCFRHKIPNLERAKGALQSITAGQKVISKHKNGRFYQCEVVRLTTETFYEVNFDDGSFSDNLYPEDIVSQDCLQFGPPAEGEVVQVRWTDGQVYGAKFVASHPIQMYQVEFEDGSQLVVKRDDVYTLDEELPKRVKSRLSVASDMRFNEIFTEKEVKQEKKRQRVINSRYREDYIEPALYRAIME
# G9a block: blocks human histone lysine methyltransferase G9a. Q96KQ7. G9a H3K9 monomethylation, AlphaScreen, 2 h. Potency, µM (highest dose often 102 µM), inactives show at the highest dose activity, negative = inhibition, usual class: inhibitors. actives 8.8% (n = 350,000). AID 504332; further: on the % scale 0 is the no-effect control and ±100 the full control effect; nearly all actives have a fitted effect of over 75% in size
#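 Quantitative HTS format: methyltransferase activity on a biotin-tagged H3K9 peptide is measured by AlphaScreen, using a rabbit anti-monomethyl-H3K9 antibody with streptavidin donor and anti-IgG acceptor beads. Final levels are 20 nM enzyme, 500 nM peptide, 20 uM SAM; 2 h RT.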
# Sfp inh: Sfp phosphopantetheinyl transferase inhibition. Q9F4F7. Biochemical Sfp PPTase activity, qHTS. Potency, µM, without a hit: largest response in the series, negative = inhibition, actives largely listed as inhibitors. actives 3.5% (n = 310,000). AID 1490;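 further: the enzyme is Sfp with the accession as filed and its product quenches rhodamine fluorescence; 0% = enzyme reaction without inhibitor and -100% = no enzyme wells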
#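 After 15 min at room temperature with compound, 15 nM Sfp received 5 uM rhodamine-CoA plus 12.5 uM BHQ-2-ybbR (50 mM Hepes pH 7.6, 10 mM MgCl2). Rate came from the fluorescence difference over 30 min, ex 525/em 598 nm.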
# HP1b binding inh: inhibitors of HP1-beta chromodomain binding to methylated histone tails. P83916. AlphaScreen HP1-beta / biotin-H3K9me3 peptide binding. Potency, µM (doses to about 114 µM), for the others: top-dose activity change, negative = inhibition, hits mostly inhibitors. actives 0.56% (n = 390,000); further: nearly all actives have a fitted effect of over 70% in size
#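 Compound inhibition of the preformed complex between 50 nM HP1-beta and 50 nM biotinylated H3K9me3 peptide was read by AlphaScreen. Buffer was PBS pH 7.4 with 0.01% Tween-20. Incubations ran 30 min at room temperature, with 10 ug/mL donor/acceptor beads.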
# BAZ2B inh: inhibitors of human BAZ2B bromodomain; Q9UIF8; AlphaScreen BAZ2B-H3K14Ac peptide displacement; Potency, µM (series often up to 114 µM), inactives show at the highest dose activity change, negative = inhibition, hits mostly inhibitors; actives 4.4% (n = 360,000); further: on the % scale 0 is the no-effect control and ±100 the full control effect; nearly all actives have a fitted effect of over 60% in size
#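 BAZ2B 50 nM plus b-H3(5-23)K14Ac 50 nM, PBS pH 7.4/0.01% Tween-20, 30 min RT; compound added (max 110 uM), 30 min RT; streptavidin donor/Ni-chelate acceptor beads 10 ug/mL final, 20 min dark; AlphaScreen read.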
# Starred values were filed as active, the others as inactive; ? = inconclusive; . = no result shown; ! = not active in a repeat; [ ] = dose if it differs, or a comment. An excerpt weighted towards active compounds, which were near 12% of everything screened. The call rests on the fitted dose curve; in most records, active means well fitted curve in the direction sought with a large enough effect; inconclusive means small, poorly fitted or top-dose-only effect, or another doubt; inactive means no such curve, though single readings can be large; an effect the other way counts as inactive or inconclusive. Potency means the concentration at half of the fitted maximal effect.
SMILES,JMJD2A Tudor inh,G9a block,Sfp inh,HP1b binding inh,BAZ2B inh
Cc1ccc(CN2CCC(CNC(=O)c3cnn(-c4ccccc4)c3C3CCN(C(=O)OC(C)(C)C)CC3)CC2)cc1,-35.6%,-13.6%[59 µM],.,-12.9%,5.1%[57.1 µM]
O=[N+]([O-])c1cccc(S(=O)(=O)Nc2nc3ccccc3nc2Nc2cccc(S(=O)(=O)N3CCCCC3)c2)c1,44.7µM*,39.8µM*,-28.8%,-10.9%,?
COc1ccc(CCNC(=S)N2CCN(S(=O)(=O)c3ccc(C)cc3)CC2)cc1,2.7%,50.1µM*,.,5.5%,10.4%
COC(=O)c1ccc2nc(NC(=O)CN3C(=O)CCC3=O)sc2c1,-21.2%[11.4 µM],-6.6%[2.33 µM],28.2µM*,-6.2%,56.2µM*
N#Cc1c(NC(=O)/C=C/C(=O)O)sc2c1CCN(Cc1ccccc1)C2,?,?,-27.0%,41.8%,50.1µM*
CCc1cc2c(nc1CC)CCN(CC/C(C)=N/O[C@@H]1O[C@H](COC(C)=O)[C@H](OC(C)=O)[C@H](OC(C)=O)[C@H]1OC(C)=O)C2,.,.,6.5%,.,.
Cc1ccc2c(c1)sc[n+]2Cc1ccccc1,28.2µM*,?,25.1µM*,20.6%,70.8µM*
Cc1ccc2[nH]c3c(c2c1)CN(C(=O)CN1c2ccc(F)cc2CCC1C)CC3 (centres undefined),44.7µM*,31.6µM*,6.3%,?,39.8µM*
CCCc1ccc(C(=O)NNc2cccc(C)c2)cc1,-17.6%,.,-6.8%,4.1%,?
CC(=O)Oc1cc(C(=O)OCC(=O)N2CCc3ccccc3C2)cc(OC(C)=O)c1OC(C)=O,1.58µM*,.,.,?,.
COc1cc(OC)cc(-n2nnc(-c3nc(-c4ccccc4Cl)no3)c2N)c1,1.1%,-9.2%[59 µM],.,29.7%,-14.1%
COc1cc(C2NC(C(=O)O)Cc3c2[nH]c2ccccc32)cc(OC)c1OC (centres undefined),56.2µM*,?,70.8µM*!,-1.7%,79.4µM*
Cc1cc(-c2n[nH]c(=S)n2/N=C/c2ccc(Cl)c([N+](=O)[O-])c2)n[nH]1,39.8µM*,1.41µM*,?,-23.8%,?
COc1cccc(N(CC(=O)NC2CCCCC2)C(=O)CCCC(=O)Nc2ccccn2)c1,-24.8%,0.8%,-0.9%,-19.5%,-14.0%
N#Cc1ccc(C(=O)Nc2nnc(-c3ccco3)o2)cc1,79.4µM*,-29.9%,24.1%,35.2%,17.8µM*
CCc1ccc(NC(=O)Cn2nnc(C(=O)Nc3ccc(F)cc3)c2N)cc1,-2.9%,3.1%[59 µM],.,42.7%,10.5%[57.1 µM]
CCOc1ccccc1NC(=O)CCc1c(C)nn(-c2ccc(N3CCOCC3)nn2)c1C,-16.3%,1.0%[59 µM],.,39.2%,-5.9%
O=C(CSC(=S)N1CCOCC1)c1cc2ccccc2oc1=O,-29.9%,70.8µM*,-3.6%,-3.4%,-23.7%
Cc1ccc(-n2c(=O)c3c4c(sc3n(CC(=O)Nc3ccccc3C)c2=O)CCCCC4)cc1C,-13.7%,-37.6%[59 µM],.,38.2%,2.1%
Cc1nc(NCC(c2ccccc2)N(C)C)c2c(C)c(C)sc2n1 (centres undefined),-19.1%,-10.4%,8.8%,-3.6%,-23.3%
COc1ccccc1OCCCOc1ccc(C)cc1Br,115.2%,264.5%,-0.2%,223.1%,159.0%
O=C(O)c1ccc(/C=N/NC(=S)NCCN2CCOCC2)cc1,31.6µM*,-41.6%,50.1µM*,27.3%,-5.2%
NC(=O)CC[C@@H]1NC(=O)[C@H](CO)NC(=O)c2cc([N+](=O)[O-])cc(I)c2NCC[C@@H](C(N)=O)NC(=O)[C@H](Cc2ccc(O)cc2)NC1=O,.,7.94µM*,-21.0%,.,56.2µM*
COc1cc(S(=O)(=O)N2CCC(N3CCCCC3)CC2)ccc1-n1cnnn1,-15.6%,-8.7%[59 µM],3.9%,19.3%,-4.2%
NC(=O)COc1ccc(/C=C2\C(=O)ON=C2c2ccccc2)cc1,-1.5%,16.3%[12.7 µM],.,13.3%,-17.9%
SMILES,JMJD2A Tudor inh,G9a block,Sfp inh,HP1b binding inh,BAZ2B inh
COc1ccc(CC(=S)NCCc2ccccc2)cc1,-13.4%,1.0%[0.501 µM],14.1µM*,?,-24.4%
O=c1[nH]n(-c2ccccc2)c(=O)c2ccccc12,-18.6%,2.6%,-2.6%,3.6%,11.7%
CCC(C)NC(=O)c1nn(-c2ccc(C)cc2)nc1CO (centres undefined),-19.8%,6.1%[59 µM],.,9.4%,2.9%
Nc1ccccc1NC1CCCCC1,56.2µM*,50.1µM*,-19.0%,?,31.6µM*
C=CCSc1nc2sc(C)c(C)c2c(=O)n1CC=C,57.6%,5.62µM*,50.1µM*,186.5%,96.6%
CCN(CC)C(=O)CSc1nnc(SC(C)C(=O)NC2CC2)s1 (centres undefined),-1.5%,.,.,36.7%,.
CCOc1ccc(-c2nonc2NC(=O)COc2ccc(C)c(C)c2)cc1OCC,0.7%,-1.3%[59 µM],.,27.2%,1.7%
CC(C)(C)S(=O)(=O)/C(C#N)=N/Nc1ccc(C#N)cc1,-23.1%,-34.4%,-7.3%,21.7%,70.8µM*
O=[N+]([O-])c1ccc(Cl)c(S(=O)(=O)Nc2ccc(-c3ccc(N4CCOCC4)nn3)cc2)c1,-10.3%,?,.,18.4%,-37.6%
COC(=O)CCc1c(COC(C)=O)[nH]c(C(=O)OCc2ccccc2)c1C,-29.0%,18.7%[2.33 µM],10.6%,12.5%,-14.4%
Cc1ccc(C(C)C)c(OCC(=O)NNC(=O)CC2OC(=O)c3ccccc32)c1 (centres undefined),-20.7%,-44.4%,.,45.0%,?
Cc1noc(NS(=O)(=O)c2ccc(NC(=O)CSc3nc4ccccc4s3)cc2)c1C,?,8.91µM*,50.1µM*,-31.0%,-15.3%
Cc1cc(C)cc(NS(=O)(=O)c2ccc(N3CCCCS3(=O)=O)cc2)c1,-11.9%,2.2%[59 µM],.,27.8%,-10.5%
COc1ccccc1CNC(=O)COC(=O)c1ccc(C)c(S(=O)(=O)N2CCCCC2)c1,-6.9%,40.1%,15.1%,48.1%,-20.0%
Cc1ccc(NC(=O)c2cc(N(C)C)ccc2[P+](=O)O)cc1,?,28.2µM*,9.7%,5.3%,?
CCCCNc1cc(Cl)nc(N)n1,2.8%,-3.4%,5.5%,42.1%,-0.6%
NS(=O)(=O)c1ccc(CCNC(=O)CSc2nc3ccsc3c(=O)n2C2CC2)cc1,0.7%,70.8µM*,-10.9%,43.0%,15.2%
O=C(O)c1ccc(NC2=C(N3CCOCC3)C(=O)c3ccccc3C2=O)cc1,-17.2%,?,-1.7%,12.6%,?
C=C(C)C(=O)Nc1ccc2c(c1)OCCOCCOCCO2,17.8µM*,10µM*,4.8%,12.6µM*,11.2µM*
Cc1ccc2[nH]c(=O)c(C(c3nnnn3C3CCCC3)N(Cc3cccnc3)Cc3ccco3)cc2c1 (centres undefined),?,-43.6%,-12.4%,-0.1%,-35.4%
CCOc1cc(C(=O)Nc2cc3c(cc2N2CCOCC2)n(C)c(=O)n3C)cc(OCC)c1OCC,25.1µM*!,13.6%,9.6%,16.9%,-32.9%
COc1ccc(CCNC(=O)CCCc2nnc3n(C)c(=O)c4sccc4n23)cc1OC,-3.5%,22.4µM*,0.9%,25.1%,?
CSc1ccc(CNC(=O)c2cc3c(=O)n(Cc4ccco4)ccc3nc2C)cc1,-14.0%,-9.4%[59 µM],.,120.5%,2.8%
CC(=O)c1cc2c(cc1NC(=O)CN1CCCCCCC1)OCO2,?,10µM*,-25.1%,?,50.1µM*
